Screening data: PubChem BioAssay, National Center for Advancing Translational Sciences (NCATS)
Giardia FBPA inh: qHTS Assay for Inhibitors of Fructose-1,6-bisphosphate Aldolase from Giardia Lamblia. A8B2U2. 290,000 tested, 0.71% active. purified Giardia FBPA. Potency, µM (doses to about 59.6 µM), for inactives: at the highest dose activity, negative = inhibition, hits mostly inhibitors; further: potency means the concentration at half of the fitted maximal effect; on the % scale 0 is the no-effect control and ±100 the full control effect; nearly all actives have a fitted effect of over 55% in size
Target sequence (A8B2U2 whole entry, looked up): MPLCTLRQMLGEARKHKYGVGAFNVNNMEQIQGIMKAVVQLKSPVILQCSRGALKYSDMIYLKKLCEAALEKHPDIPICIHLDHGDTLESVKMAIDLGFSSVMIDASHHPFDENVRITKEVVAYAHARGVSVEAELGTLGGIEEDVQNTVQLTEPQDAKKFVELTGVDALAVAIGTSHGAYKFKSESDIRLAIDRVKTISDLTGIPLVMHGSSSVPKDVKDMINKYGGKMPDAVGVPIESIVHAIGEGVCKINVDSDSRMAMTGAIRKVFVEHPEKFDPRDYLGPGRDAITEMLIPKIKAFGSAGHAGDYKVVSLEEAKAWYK
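Giardia FBPA (40 nM reagent) was preincubated 10 min at RT with compound (up to 57.5 uM final), then substrate plus GAPDH/TPI/NAD/arsenate coupling system with diaphorase/resazurin was added; resorufin fluorescence (525/598 nm) was read after 20 min.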
Cycloheximide cs: Cycloheximide Counterscreen for Small Molecule Inhibitors of Shiga Toxin; AID 2314, 2010; max response, %; 300,000 tested, 12% active; cell reporter, cycloheximide protein synthesis inhibition counterscreen; in the data active means max response mostly above about 13%, no sharp cut-off; inactive means mostly below about 14%; further: read at 38.3 µM for the half of the compounds with a filed dose; 0% is about no effect
LmPK inhibitor: qHTS Assay for Inhibitors of Leishmania Mexicana Pyruvate Kinase (LmPK). 290,000 tested, 0.37% active. purified LmPK, Kinase-Glo ATP luminescence, 1 h. Q27686. Potency, µM (highest dose often 57.5 µM), for the others: at the highest dose activity change, negative = inhibition, actives largely listed as inhibitors; further: potency means the concentration at half of the fitted maximal effect; on the % scale 0 is the no-effect control and ±100 the full control effect
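0.1 nM LmPK, 0.5 mM PEP, 0.1 mM ADP; 50 mM imidazole pH 7.2, 7 mM MgCl2, 50 mM KCl; 1 h RT. Kinase-Glo luminescence readout, normalized to no-enzyme (full inhibition) and uninhibited wells.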
Shiga inhibitor: A qHTS for Small Molecule Inhibitors of Shiga Toxin. Vero cells, Shiga toxin protein synthesis inhibition reporter. inhibition, % at 38.7 µM. 290,000 tested, 9.2% active; in the data active means inhibition mostly above about 28%, no sharp cut-off; inactive means mostly below about 43%; further: 0% is about no effect
Sm TGR inh: qHTS Assay for the Inhibitors of Schistosoma Mansoni Peroxiredoxins; Schistosoma mansoni thioredoxin glutathione reductase (TGR), Q962Y6; purified TGR, DTNB reduction, TNB absorbance 405 nm; Potency, µM (highest dose often 114 µM), inactives show at the top dose activity change, negative = inhibition, most hits filed as inhibitors; 360,000 tested, 3% active; AID 485364, 2010; further: potency means the concentration at half of the fitted maximal effect; on the % scale 0 is the no-effect control and ±100 the full control effect; nearly all actives have a fitted effect of over 60% in size
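First, TGR (20 nM dispensed) and NADPH were mixed with compound. Second, a 15 min room-temperature incubation followed. Third, further NADPH and then DTNB were added to start the reaction. Finally, TNB absorbance was monitored kinetically.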
TbPYK inhibitor: qHTS of Trypanosoma Brucei Inhibitors; TbPYK enzyme, Kinase-Glo Plus ATP luminescence, 45 min; Potency, µM (highest dose often 76.8 µM), without a hit: top-dose activity, negative = inhibition, hits mostly inhibitors; 410,000 tested, 0.12% active; AID 624173, 2012; further: potency means the concentration at half of the fitted maximal effect; on the % scale 0 is the no-effect control and ±100 the full control effect; nearly all actives have a fitted effect of over 50% in size
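Luminescent Kinase-Glo Plus end-point after 45 min room-temperature reaction of T. brucei pyruvate kinase started with 130 uM ADP (final). Buffer TEA 50 mM pH 7.2 with KCl, MgCl2, BSA, Tween-20; titration-based qHTS with fitted concentration-effect curves.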
Starred values were filed as active, the others as inactive; ? = inconclusive; / = no result given; + = active, no number. This is one part of a sample in which hits are shown more often than they occur. Unless noted, the call rests on the fitted dose curve; in most records, active means well fitted curve in the direction sought with a large enough effect; inconclusive means small, poorly fitted or top-dose-only effect, or another doubt; inactive means no such curve, though single readings can be large; an effect the other way counts as inactive or inconclusive.

SMILES	Giardia FBPA inh	Cycloheximide cs	LmPK inhibitor	Shiga inhibitor	Sm TGR inh	TbPYK inhibitor
S=c1[nH]nc(-c2cccs2)n1Cc1ccccc1	-0.3%	-2.5	-13.4%	-1.2	5.0%	?
CCOC(=O)C(=O)Nc1nc(-c2ccc3c(c2)CCN3C(=O)C2CC2)c(C)s1	?	19.9*	-1.2%	47.2	-4.7%	-2.6%
Cc1cc(C)cc(NC2=C(c3ccccc3)C(=O)c3ccccc32)c1	/	/	/	/	-1.6%	-4.3%
COc1ccc(-c2nc(CS(=O)CC(=O)NC3CCC(C)CC3)c(C)o2)cc1OC (configuration not stated)	/	33.0*	-4.0%	60.5*	35.5µM*	-1.2%
O=[N+]([O-])c1cccc(Cn2cnc3c(=S)nc[nH]c32)c1	/	/	/	/	/	-23.8%
CCC1CCC2(CC1)NC(CO)(CO)CO2 (configuration not stated)	-5.1%	-8.4	-1.1%	-12.5	0.0%	8.7%
COCCCn1nnnc1SCC(=O)Nc1nc(C)c(C)s1	-0.2%	17.8*	-1.1%	-14.3	-21.2%	0.6%
COc1ccc(CCNc2nc(-c3cccnc3)nc3ccccc23)cc1OC	4.9%	7.4	-4.0%	-1.6	-18.7%	4.4%
COc1ccc(OCc2ccc(-c3nc(C#N)c(NCc4ccc(F)cc4)o3)o2)cc1	/	/	/	/	1.7%	-5.4%
COc1ccc2nc3c(cc2c1)Cc1ccccc1-3	17.7µM*	/	/	/	/	/
CN1CCN(C=NC2=NN(c3cccc(C(F)(F)F)c3)CC2)CC1	5.2%	20.7*	1.8%	19.9	-5.0%	-8.1%
CC(C)(C)c1cc(CN2CCN(CCO)CC2)cc(C(C)(C)C)c1O	-20.6%	-5.3	2.2%	-5.0	2.51µM*	1.5%
CCCC(=O)N1CCCC1(C)C(=O)N(C)Cc1cccc2ccccc12 (configuration not stated)	/	/	/	/	/	-1.2%
CCCCN(C)C1CCN(C(=S)Nc2cccc(SC)c2)CC1	4.7%	0.6	-1.5%	-12.0	-3.3%	-9.9%
Cc1cccc(C(=O)NNC2=CC(=O)CC(C)(C)C2)c1O	-13.5%	16.4*	-17.5%	64.9*	-14.9%	-4.4%
Cc1ccc(CNC(=O)Nc2ccc(Cl)cc2)cc1	/	17.1*	-8.1%	19.9	-29.6%	1.3%
Fc1ccccc1/C=N/Nc1nc(-c2ccccn2)nc2ccccc12	5.5%	0.9	4.1%	0.6	2.5%	/
CCOc1ccccc1N(C)C(=O)Cn1cnc2sc(C)c(S(=O)(=O)N3CCC(C)CC3)c2c1=O	/	/	/	/	-0.9%	-0.5%
Cc1ccc(C2=Nc3ccccc3N=C(C(Cl)Cl)C2)cc1	?	41.4*	?	123.3*	35.5µM*	-15.2%
CC(=O)c1ccc(S(=O)(=O)N2CCCC2)cc1	0.3%	43.0*	0.8%	81.8*	44.7µM*	-9.0%
CC(NC(=O)Nc1ccc(Br)cc1)C(C)(C)C (configuration not stated)	-13.8%	27.0*	-3.2%	79.7*	/	3.0%
N#C/C(=N\Nc1ccc(S(=O)(=O)N2CCCCCC2)cc1)C(N)=S	-4.0%	18.9	-1.7%	32.1	/	-9.1%
O=C1NC(=O)N(Cc2ccc(F)cc2)C(=O)/C1=C\C=C\c1ccco1	-0.2%	-1.6	1.4%	11.3	7.94µM*	-11.8%
CCOc1ccc2[nH]c3c(N4CCc5ccccc5C4)ncnc3c2c1	-14.4%	8.1	1.1%	13.8	14.1%	1.9%
CCCC1NC(=O)c2cc3ccccc3cc2-n2c1nc1cc(Cl)ccc1c2=O (configuration not stated)	/	/	/	/	/	-0.6%
SMILES	Giardia FBPA inh	Cycloheximide cs	LmPK inhibitor	Shiga inhibitor	Sm TGR inh	TbPYK inhibitor
CC(C)C(NC(=O)/C(=C\c1ccco1)NC(=O)c1ccco1)C(=O)O (configuration not stated)	-12.9%	-0.2	21.6%	-24.4	?	-9.2%
O=C(Nc1ccc2c(c1)OCO2)OCc1ccccc1	0.1%	24.5*	-9.4%	81.3*	-2.5%	-6.9%
CC(C)(C)c1ccc(-c2n[nH]c(=S)n2C2CCCC2)cc1	7.9%	-2.6	10µM*	-13.4	-1.4%	?
COc1ccc(C2=CC3=C(Br)C(=O)C(C)(O)C(=O)C3=CO2)cc1 (configuration not stated)	9.3%	-0.7	?	-6.8	8.91µM*	-15.2%
Cc1nnsc1C(=O)Nc1ccc(Cl)cc1	0.9%	-0.8	-2.3%	-0.9	-4.3%	-3.9%
CC(C1CC2CCC1C2)n1c(-c2cccs2)n[nH]c1=S (configuration not stated)	-3.5%	-2.4	5.01µM*	9.5	11.4%	?
NCCCCNS(=O)(=O)c1cccc2c(Cl)cccc12	-3.4%	/	/	/	/	/
Cc1cccc(N2CCN(S(=O)(=O)c3ccc(-c4cnc(C5CC5)o4)cc3)CC2)c1C	/	/	/	/	-32.9%	-9.8%
Cc1ccc(C(=O)Nc2ccn(Cc3ccc(F)cc3)n2)o1	-5.7%	25.0*	-1.0%	56.0*	-0.1%	1.6%
Cc1ccc(N2C(=O)NC(=O)/C(=C/C=C/c3ccco3)C2=O)cc1	-7.0%	24.0*	0.2%	25.8*	?	-24.5%
CN(Cc1ccccc1)C(=S)NC(=O)c1ccc(-c2ccccc2)cc1	24.9%	5.8	6.4%	-0.4	6.0%	-2.2%
Oc1c(C(c2ccccc2F)N2CCOCC2)sc2nc(-c3ccco3)nn12 (configuration not stated)	/	/	/	/	13.8%	4.7%
CCN1CCN(/C=N/c2nc(C)cs2)CC1	-0.9%	33.1*	-0.6%	75.9*	-13.7%	-3.7%
Oc1cccc(-c2nc3ncccn3c2Nc2cccc(C(F)(F)F)c2)c1	/	/	/	/	0.8%	6.2%
Cc1cccc(NC(=O)c2ccc3c(c2)CCN3S(C)(=O)=O)c1	8.6%	29.1*	0.6%	47.1*	-16.0%	-2.9%
O=C(Nc1ccc2c(c1)OCO2)C1CCCN1C(=O)OCc1ccccc1 (configuration not stated)	4.0%	-2.5	-1.4%	14.3	-25.1%	-8.0%
O=C(NCc1ccco1)/C(=C/c1ccco1)NC(=O)c1ccc(Br)o1	-21.4%	-1.7	4.2%	-10.2	39.8µM*	4.0%
COc1ccc(/C=N/Nc2nc(-c3cccnc3)nc3ccccc23)cc1OC	?	31.1*	?	62.4*	-0.3%	-3.8%
O=C(c1ccc2c(c1)OCO2)C1CCCN(Cc2ccc(OC(F)F)cc2)C1 (configuration not stated)	0.8%	0.1	0.1%	-6.4	4.3%	0.3%
C/C(=N/Oc1nc(C)cc(C)n1)c1ccc(Br)cc1	-20.0%	11.1	0.5%	39.5	0.0%	-2.7%
